# PLK1 PBD block – inhibitors of human PLK1 polo-box domain binding; P53350; Plk1 PBD binding of FITC phosphopeptide, fluorescence polarization; Potency, µM, actives largely listed as inhibitors; 360,000 tested, 2.8% active; AID 720504; note: series mostly up to about 57 µM; nearly all actives have a fitted effect of over 65% in size
# JMJD2A Tudor – JMJD2A Tudor domain (human) inhibition. O75164. AlphaScreen JMJD2A-Tudor / H3K4me3 peptide binding. Potency, µM (top dose mostly 114 µM), most hits filed as inhibitors. 390,000 tested, 4.4% active. AID 504339; note: nearly all actives have a fitted effect of over 50% in size
# Sfp inh – inhibitors of Bacillus subtilis Sfp phosphopantetheinyl transferase; Biochemical Sfp PPTase activity, qHTS; Potency, µM, hits mostly inhibitors; 310,000 tested, 3.5% active; AID 1490;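 note: the enzyme is Sfp with the accession as filed and its product quenches rhodamine fluorescence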
#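 Fluorescence-quenching assay with 15 nM Sfp, 5 uM rhodamine-CoA and 12.5 uM BHQ-2-labelled ybbR peptide in pH 7.6 Hepes/MgCl2 buffer. Enzyme was pre-incubated with compound for 15 min at room temperature. Rate was taken from the 30-min fluorescence change (525/598 nm).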
# BAZ2B block – inhibitors of human BAZ2B bromodomain; Q9UIF8; AlphaScreen BAZ2B-H3K14Ac peptide displacement; Potency, µM (top dose mostly 114 µM), actives largely listed as inhibitors; 360,000 tested, 4.4% active; AID 504333; note: nearly all actives have a fitted effect of over 60% in size
#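 AlphaScreen displacement of biotin-H3(5-23)K14Ac peptide (50 nM final) from BAZ2B (50 nM final) in PBS pH 7.4, 0.01% Tween-20; complex preformed 30 min RT, then compounds (top 110 uM) 30 min RT, beads 20 min dark.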
# G9a block – G9a (human) methyltransferase inhibition; G9a H3K9 monomethylation, AlphaScreen, 2 h; Potency, µM (top dose mostly 102 µM), usual class: inhibitors; 350,000 tested, 8.8% active; AID 504332; note: nearly all actives have a fitted effect of over 75% in size
# Target sequence (Q96KQ7 913-1193 limits assumed): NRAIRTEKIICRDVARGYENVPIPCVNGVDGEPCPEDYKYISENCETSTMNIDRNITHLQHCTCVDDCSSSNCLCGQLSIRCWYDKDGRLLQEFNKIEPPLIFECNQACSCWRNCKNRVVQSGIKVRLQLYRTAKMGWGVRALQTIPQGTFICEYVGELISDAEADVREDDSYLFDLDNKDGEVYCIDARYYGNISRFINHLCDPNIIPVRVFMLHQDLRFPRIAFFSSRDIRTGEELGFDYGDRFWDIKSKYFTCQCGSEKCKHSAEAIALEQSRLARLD
#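 Quantitative HTS format: methyltransferase activity on a biotin-tagged H3K9 peptide is measured by AlphaScreen, using a rabbit anti-monomethyl-H3K9 antibody with streptavidin donor and anti-IgG acceptor beads. Final levels are 20 nM enzyme, 500 nM peptide, 20 uM SAM; 2 h RT.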
# HP1b binding inh – HP1-beta chromodomain-methylated histone interaction inhibition; AlphaScreen HP1-beta / biotin-H3K9me3 peptide binding; Potency, µM (series often up to 114 µM), usual class: inhibitors; 390,000 tested, 0.56% active; note: nearly all actives have a fitted effect of over 70% in size
# Target sequence (P83916 whole entry, looked up): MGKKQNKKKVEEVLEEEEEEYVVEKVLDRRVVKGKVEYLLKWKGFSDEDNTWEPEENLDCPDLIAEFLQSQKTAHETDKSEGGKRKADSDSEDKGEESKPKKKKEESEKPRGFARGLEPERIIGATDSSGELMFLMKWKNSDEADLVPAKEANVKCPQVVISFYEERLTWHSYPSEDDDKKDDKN
#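 Compound inhibition of the preformed complex between 50 nM HP1-beta and 50 nM biotinylated H3K9me3 peptide was read by AlphaScreen. Buffer was PBS pH 7.4 with 0.01% Tween-20. Incubations ran 30 min at room temperature, with 10 ug/mL donor/acceptor beads.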
# Numbers stand for hits; i = inactive; ? = inconclusive; nt = no result shown; ! = not confirmed by another sample; [ ] = another dose, or the depositor's remark. Rows were chosen to be rich in hits. Some 12% of all compounds tested hit in one or more screens of this group. Calls come from the whole dose curve; as a rule, active = well fitted curve in the direction sought with a large enough effect; inconclusive = small, poorly fitted or top-dose-only effect, or another doubt; inactive = no such curve, though single readings can be large; an effect the other way counts as inactive or inconclusive.
SMILES,PLK1 PBD block,JMJD2A Tudor,Sfp inh,BAZ2B block,G9a block,HP1b binding inh
COc1ccc(-c2nc3sc(CCNC(=O)Cc4ccccc4)c(C)n3n2)cc1,nt,i,nt,i,3.5µM,i
CC1CCCN(CCCOc2ccc([N+](=O)[O-])cc2)C1 (stereo unspecified),i,22.4µM,i,?,8.91µM,i
CSc1ccc(CCNC(=O)c2csc3c2CCCCC3)cc1,nt,i,nt,i,i,i
CN1/C(=C/C2CC(=O)N(c3ccc([N+](=O)[O-])cc3)C2=O)C(C)(C)c2ccccc21 (stereo unspecified),i,?,45µM,?,?,i
CC(=O)n1nc(-c2ccco2)nc1SCc1ccccc1,?,i,i,i,45µM,i
Cc1cccc(NC(=O)c2ccc(NCCO)c([N+](=O)[O-])c2)n1,i,i,i,89µM,i,i
Cc1ccc(-c2n[nH]c(=S)n2/N=C/c2c(C)[nH]n(-c3ccccc3)c2=O)cc1,i,?,50.1µM,nt,1.26µM,i
O=C(O)CCc1ccc(-c2ccc(Cl)cc2)n1CCC(=O)O,i,i,i,i,i,i
Cc1cc([N+](=O)[O-])ccc1NCc1ccccc1,i,i,i,i,nt,i
CCOC(=O)c1cc(-c2ccccc2)sc1N,11.9µM,?,22.4µM,?,8.91µM,?
CCS(=O)(=O)N1CCc2cc(C(=O)Nc3cc(OC)c(Cl)cc3OC)ccc21,nt,?,nt,?,i,i
COC(=O)c1ccccc1NC(=O)C(C)NS(=O)(=O)c1ccc(OC)cc1 (stereo unspecified),24µM,i[11.4 µM],i,i,?,i
C#CCSc1nc2ccccc2c(=O)n1CC=C,nt,i,nt,nt,nt,i
Cn1cnc(S(=O)(=O)N2CCCC(C(=O)Nc3cccc(C#N)c3)C2)c1 (stereo unspecified),nt,i,nt,i,i,i
Cc1ccc(S(=O)(=O)N2C(=O)C(c3ccccc3)SC2=Nc2ccccc2)cc1 (stereo unspecified),9.5µM,i,20µM,i,7.9µM,?
O=c1c(-c2ccccc2)[n+]([O-])c2ccccc2n1O,i,?,39.8µM,?,?,i
N#Cc1cccc(-c2nccc(-n3ccnc3)n2)c1,nt,nt,50µM,nt,?,nt
CCOC(=O)[C@]12CCC=C1N(Cc1ccc(Cl)cc1Cl)C(=O)[C@H](CC(=O)NCc1ccccc1)C2,i,nt,nt,nt,nt,nt
OCC1O[C@H]([S-])[C@H](O)[C@@H](O)[C@@H]1O.[Au+] (stereo partly specified),nt,nt,nt,nt,0.21µM,nt
O=C(c1cc(=O)[nH]c2ccccc12)N1CCN(c2cccc(C(F)(F)F)c2)CC1,19µM,?,i,i,i,?
O=C(NC1CCCCC1)c1cc(-c2cccs2)on1,i,i,i,i,?,i
Cc1cc(C(F)F)n2nc(C(=O)Nc3sc4c(c3C#N)CCC4)nc2n1,27µM,i,?,?,50µM,?
CC(C)Nc1cccc(S(=O)(=O)N2CCCN(S(=O)(=O)c3ccc4c(c3)OCCO4)CC2)c1,nt,i,nt,nt,nt,nt
COc1ccc(C(C(=O)NC2CCCC2)N(CCO)C(=O)Cn2nnc(-c3ccc(C)o3)n2)cc1 (stereo unspecified),i,i,i,i,i,i
Cn1cccc1CC(=O)NNC(=S)NC(=O)c1ccccc1Br,i,i,i,i,17.8µM,i
SMILES,PLK1 PBD block,JMJD2A Tudor,Sfp inh,BAZ2B block,G9a block,HP1b binding inh
CN(C)CCCNC(=O)N1c2ccccc2Sc2ccccc21,i,i,i,i,i,i
CC1(C)NC(=O)N(CC(=O)O)C1=O,i,i,i,i,?,i
O=C(Nc1ccc(N2CCCC2)cc1)c1ccc(Br)cc1,i,i,i,?,nt,i
CCCCNC(=O)CCn1c(=O)c2ccccc2n(Cc2ccccc2C#N)c1=O,nt,i,nt,i,i,i
O=C(CSc1nnc(SCc2ccccc2)s1)NNC(=S)Nc1ccccc1,?,i,i,i,2.24µM,i
COc1ccc(NS(=O)(=O)c2ccc3c(c2)[C@H]2C=CC[C@H]2[C@@H](c2ccc(C(=O)O)cc2)N3)cc1,21µM,45µM,i,40µM,25µM,35µM
Cc1ccc(C(=O)Nc2ccccc2C(=O)N2CCOCC2)cc1[N+](=O)[O-],i,i,i,i,i,i
CC(=O)C1=C(C)OC(N)=C(C#N)C1c1cc2cccc(C)c2nc1Cl (stereo unspecified),i,i,i,i,?,i
CCc1ccc(C(=O)NNC(=O)c2cccc(S(=O)(=O)N3CCN(C)CC3)c2)cc1,i,i,nt,i,56µM,i
COC(=O)c1cc2oc3ccccc3c2n1CC(=O)Nc1cc(OC)cc(OC)c1,nt,i,nt,i,i,i
CCN(c1ccccc1)S(=O)(=O)c1ccc(OC)c(NC(=O)CNCCc2ccccc2)c1,i,0.89µM,i,32µM,?,50µM
COc1ccc(NC2CCCN(C(=O)CSc3ccccn3)C2)cc1OC (stereo unspecified),23.8µM,i,i,i,i,i
Cc1ccc(C(=O)CSc2nc3c([nH]2)c(=O)n(C)c(=O)n3C)cc1,i,i,i,i,39.8µM,i
CN(CC(=O)Nc1cccc(F)c1)C(=O)c1cc([N+](=O)[O-])ccc1N1CCOCC1,i,i,nt,i,i[0.501 µM],i
O=C(CC(C(=O)O)c1ccc(F)cc1)c1ccc(Cl)cc1 (stereo unspecified),i,i,i,i,i,i
Nc1nc(NCCCN2CCOCC2)nc(NCc2ccccc2)c1[N+](=O)[O-],i,i,i,i,i,i
O=C(O)c1ccc(/C=C2\SC(=S)N(NC(=O)c3ccccc3[N+](=O)[O-])C2=O)cc1,i,i,i,i,?,i
CCC(c1c(C)[nH]oc1=O)c1c(C)[nH]oc1=O,i,25.1µM,i,i,?,i

# Source: PubChem (National Center for Advancing Translational Sciences (NCATS))
